Assay outcomes: PubChem, several laboratories
This is a sample that favours compounds with a hit; in the whole collection about 5.4% have one here.
HSF1 inhib: HSF1 inhibitors in luciferase reporter cells, primary screen, cell-based, NIH3T3, luminescence | NIH3T3-HGL HSE-luciferase, MG132-induced, luminescence 8 h; hits give low values | activity change, negative = inhibition, % at 7.5 µM (by protocol) | 300,000 tested, 0.77% active;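 active means more than half of replicate wells show activity change below -50%, luminescence cut by over half; inconclusive means some wells, but at most half, below -50%; inactive means no replicate well below -50%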;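 further: luciferase reports HSF-1 transcriptional activity via heat shock element; 0% = median of DMSO wells and -100% = zero luminescence signal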
HSF1 activator: HSF-1 activators, primary screen, NIH3T3-HGL cells, MG132 stress, luminescence, single point; activation, % at 9 µM; NIH3T3-HGL HSF-1 luciferase reporter, 8 h; 100% = twice DMSO control signal; 300,000 tested, 1.7% active;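 active means mean replicate activation of at least 50% with a set share of replicates each reaching 50%; inconclusive means only one of those two conditions met; inactive means mean below 50% and too few replicates reaching it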;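 further: 0% = median of the neutral control wells and 100% = twice that signal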
FXN GAA850 act: FXN promoter activators, primary screen, cell-based, luciferase luminescence, HEK293 lucGAA850. HEK293 lucGAA850 FXN promoter luciferase reporter, 24 h; percent of 10 µM SAHA response. activation, % at 6 µM. 360,000 tested, 0.56% active. AID 540364, 2011;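 active means activation above the average of all compounds screened plus 3 SD, cutoff fixed separately per campaign, cut at about 7.5% in these data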;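 further: 0% = DMSO wells and 100% = 10 µM SAHA wells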
DAX1 inh: DAX1 (NR0B1) inhibitors, primary screen, cell-based, HEK293, Gal4-DAX1, luciferase luminescence; AID 504766, 2011; inhibition, % at 6.75 µM; HEK293 Gal4-DAX1 luciferase reporter; 340,000 tested, 0.99% active; Nuclear receptor subfamily 0 group B member 1 (Homo sapiens), P51843;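 active means inhibition above the mean over all tested compounds plus 3 SD, cut at about 4.2% in these data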;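 further: 0% = DAX1-transfected cells with DMSO and 100% = empty-vector control cells with DMSO; inhibition shows as a rise in luminescence from relieved DAX1 repression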
Target sequence (P51843 207-470 limits assumed): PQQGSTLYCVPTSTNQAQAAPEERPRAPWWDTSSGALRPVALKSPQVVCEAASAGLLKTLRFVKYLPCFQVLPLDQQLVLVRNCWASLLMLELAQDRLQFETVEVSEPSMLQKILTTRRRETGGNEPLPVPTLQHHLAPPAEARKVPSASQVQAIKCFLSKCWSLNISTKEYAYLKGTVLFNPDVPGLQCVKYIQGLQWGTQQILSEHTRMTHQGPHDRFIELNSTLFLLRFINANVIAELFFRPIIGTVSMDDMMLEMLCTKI
AHR act: AHR activators, primary screen, cell-based, luminescence, luciferase reporter, human; Aryl hydrocarbon receptor (Homo sapiens), P35869; AHR-responsive luciferase reporter cells; activation, % at 5 µM; 320,000 tested, 2.5% active; AID 2796, 2010; in the data active means activation above about 47%;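 further: 0% = vehicle wells and 100% = reference agonist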
The depositor's hits bear a star; ? = inconclusive; . = not tested or not shown.

SMILES	HSF1 inhib	HSF1 activator	FXN GAA850 act	DAX1 inh	AHR act
c1ccc2c(c1)OCC(c1nnc3sc(-c4ccc5c(c4)OCO5)nn13)O2 (centres undefined)	5	11	-1	-1	48*
O=C(Cc1cccs1)NCCCc1ccccc1	-8	-7	2	2	2
Cc1ccc2c(c1)NC(=O)C(CC(=O)NCCCN1CCCC1=O)O2 (centres undefined)	-2	3	1	1	1
C=CCn1c(SCC#N)nc2ccccc2c1=O	10	53*	6	1	11
O=C(O)C(Cc1ccccc1)N1C(=O)C2CCCCC2C1=O (centres undefined)	12	9	1	-1	2
CN(Cc1ccccc1)C(=O)c1[nH]cnc1C(=O)N[C@@H](Cc1ccccc1)C(=O)OC(C)(C)C	4	-13	0	0	-4
COc1ccc(-c2nc3ccccn3c2C=O)cc1	5	32	4	-1	55*
COc1ccc(NC(=O)CSc2nnc3ccc(-c4cccnc4)nn23)cc1OC	5	-1	-2	1	11
Cc1ccc(S(=O)(=O)NC(=O)Nc2ccc(Cl)cn2)cc1	-5	6	2	0	4
Cc1nc(NC2=NCN(Cc3cccnc3)CN2)nc2ccccc12	.	.	0	2	.
COc1ccccc1C(=O)NNC(=O)C(=O)NC1CCCCC1	-1	-8	1	0	15
CCOc1cc(/C=C2/NC(=O)N(Cc3ccccc3F)C2=O)ccc1O	59	86*	-1	0	6
COc1cc(/C=C/C(=O)N2CCCc3ccccc32)cc(OC)c1OC	-2	13	-1	0	55*
Nc1nc2nc(-c3ccccc3)cc(C(F)(F)F)c2s1	-11	19	3	-2	68*
COc1ccc(Br)cc1CN1CCSCC1	-5	-7	-1	0	-2
CC1(C(=O)O)CCN1C(=O)c1cccc(OC(F)(F)F)c1 (centres undefined)	.	.	-2	.	.
CC(=O)Nc1ccc(NC(=O)c2ccccc2Sc2ccc([N+](=O)[O-])cc2Cl)cc1	33	76*	0	0	0
CCOc1ccc2nc(COC(=O)c3cccc([N+](=O)[O-])c3)c(C(C)=O)[n+]([O-])c2c1	27	69*	1	.	1
CCN(CC)C(=O)C1=C(C)N(Cc2ccc(C(C)(C)C)cc2)C(=O)C(CC(=O)NC(c2ccccc2)c2ccccc2)C1 (centres undefined)	.	.	-1	1	.
CN(C)/C=C1\C(=O)N(c2ccc([N+](=O)[O-])cc2)N=C1c1ccccc1	28	22	6	2	20
COc1cccc([C@@H]2CC=C(C(=O)O)[C@H](c3ccc(Br)cc3)N2S(=O)(=O)c2ccc(C)cc2)c1	.	.	-2	0	-1
O=C(COc1ccccc1)NC(=S)Nc1ccc2c3c(cccc13)CC2	10	9	2	-1	3
Oc1ccc(/C=N/NC(=S)Nc2cccnc2)cc1	10	12	3	1	54*
O=C(CSc1nc2ccccc2c(=O)[nH]1)Nc1ccc(N2CCOCC2)c(Cl)c1	0	31	3	-1	11
CCc1noc(C)c1C(=O)Nc1ccc(F)c(F)c1F	13	6	1	-1	4
SMILES	HSF1 inhib	HSF1 activator	FXN GAA850 act	DAX1 inh	AHR act
O=C1CN(C(=O)CN2CCOCC2)C(c2ccccc2)c2cc(Br)ccc2N1 (centres undefined)	3	7	0	0	57*
COc1ccc(CC(=O)N2CCC3(CC2)NCCc2[nH]cnc23)cc1	-5	-2	-1	0	0
O=C(CN(Cc1ccc(F)cc1)C(=O)CCC(=O)Nc1nccs1)NCc1ccc(F)cc1	-3	0	-1	4.6*	1
O=C(N/N=C/c1ccncc1)NC1CCCCC1	-7	-6	3	5.9*	10
Cc1ccc(OCCC(=O)OCC(=O)Nc2ccc(N3CCOCC3)cc2)cc1	-61*	-70	1	0	4
COc1ccccc1OCc1nc2ccccc2[nH]1	30	58*	4	7.3*	11
Cc1cccc(C(=O)NC2CCN(C(=O)Nc3ccc(F)cc3)CC2)c1	-54*	-63	-2	1	3
COc1ccccc1NC(=O)Cn1cnc2c1c(=O)n(C)c(=O)n2C	0	13	0	1	2
CN(C)c1ccc(/C=C(\C#N)c2ccccn2)cc1	39	39	-6	-4	-2
c1ccc(OCc2nc(-c3cccs3)no2)cc1	29	59*	4	2	6
COc1ccc(NC(=O)CCC(=O)c2ccc(F)cc2)cc1	.	.	0	2	.
CC1(C)C/C(=N\NC(=S)Nc2ccccc2F)c2cc(O)ccc2O1	-16	-25	-3	-2	60*
CCc1cccc(NC(=O)CCC(=O)N2CCSc3ccccc32)c1	0	-5	-1	-1	2
Cc1ccc(S(=O)(=O)N(Cc2ccc(C(F)(F)F)cc2)C(=O)N2CCN(C)CC2)cc1	1	5	0	0	1
COc1ccc(C(=O)C2CCCN(Cc3ccc(NC(C)=O)cc3)C2)cc1OC (centres undefined)	-72*	-76	0	-1	-1
CCN(CC)CCCNC(=O)CCC(=O)Nc1ccc2nc(N3CCCCC3)cc(C)c2c1	-3	-4	6	6.7*	13
CC(C)Cc1nc(SCC(=O)N2CCCCC2)c2c(=O)n(C)c(=O)n(C)c2n1	-6	4	-1	0	1
CC(=O)N1CCN(c2nc3cc4c(cc3nc2NS(=O)(=O)c2ccccc2)OCCO4)CC1	4	22	2	1	5
NC(=O)CCCn1c(C(=O)c2cc(Cl)c(N)c(Cl)c2)c2ccc(C(F)(F)F)cc2[n+]1[O-]	4	-7	0	0	55*
O=C(CCNC(=O)c1ccc(Cl)cc1)Nc1ccc(S(=O)(=O)N2CCCCC2)cc1	-7	-6	0	0	0
Nc1c(-c2ccc(Cl)cc2)cnc2c(-c3ccccc3)cnn12	1	-14	6	7.8*	14
COc1cccc(C(=O)Cn2c(=N)n(C)c3ccccc32)c1	25	25	-3	-1	52*
OCCCn1c(C2CCCN2c2nc(-c3ccc(Cl)cc3)cs2)nc2cc(Cl)c(N3CCCCC3)cc21 (centres undefined)	-5	-20	0	5.3*	11
Cc1cc(C)c(S(=O)(=O)N2CCCC(C(=O)NCCC3=CCCCC3)C2)c(C)c1 (centres undefined)	27	60*	0	0	2
O=C(CSc1nc2ccccc2[nH]1)c1ccccc1F	18	57*	1	2	-1
CCOC(=O)c1c(/N=C/N(C)C)sc(C)c1C	1	-6	2	1	1
Cc1cc(C)nc(NC(=S)Nc2cccc(F)c2)c1	14	26	2	3	48*
CSc1cc(C)c(OCC(=O)Nc2c(C)nn(C)c2C)c(C)c1	-9	-6	-1	-1	10
COCCNC(=O)c1ccc(CS(=O)(=O)c2ccccc2OC)o1	-2	12	1	-1	2
O=C(CN1C2=NCCCN2c2ccccc21)c1ccc(Cl)cc1Cl	23	37	0	-1	59*
